About 83,000 compounds went through this panel and 20% of them were active in at least one assay; those are over-represented in the sample as a whole.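 Growth was measured after 48 h exposure to one concentration of compound in 96-well plates. Values under 10 count as active.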 A number with no mark means an inactive call. The source made the active and inactive calls.

For the test, the system named is HL-60(TB) leukemia. The experiment in a line: NCI-60 one-dose screen, 48 h (100 = growth as untreated, 0 = no growth, -100 = all killed). The note with it: 10 µM unless noted.
As to `C#Cc1nc(/C=C/CCCCCCC(=O)NO)cs1`, the growth was -64.8% (active).
For the compound `C#C[C@]1(O)CC[C@H]2[C@@H]3CC=C4c5sc(Nc6cc(Cl)ccn6)nc5CC[C@]4(C)[C@H]3CC[C@@]21C`, the growth was 2.68% (active).
To `CCNC(=O)N1CCc2cc(OC)c(OCCc3ccc(OC)cc3)cc2C1c1ccc(Cl)cc1C` (configuration not stated) belongs 12.2%; to `CCc1cc(OC(=O)N2CCN(CCC(C)(COC(C)(C)C)COC(C)(C)C)CC2)ccc1Nc1cc(-c2ccc(-n3cccn3)cc2)[nH]n1`, 66.5%; to `COc1cc2oc(-c3cccc(N)c3)cc(=O)c2c(OC)c1OC`, 96.8%.
With `COC[C@]12CC[C@@H](C)[C@H](C)[C@H]1C1=CC[C@@H]3[C@@]4(C)CCCNC(C)(C)[C@@H]4CC[C@@]3(C)[C@]1(C)CC2`, the growth is -47.1% (active).
As for `C#CCN(C)CCCOc1ccc(NCc2ccc(C(=O)NO)cc2)cc1Cl`, the growth is 12%.
On to `COc1ccc([C@H]2c3[nH]c4ccccc4c3C[C@@H]3C(=O)N(C4CCN(Cc5ccccc5)CC4)CC(=O)N23)c(OC)c1`, for which the growth is 50.7%.
Turning to `CN1CCN(c2ccc(/C=N/Nc3nc4ccccc4c(=O)n3-c3ccccc3)cc2)CC1`, the growth was 113%.
`COc1ccc(-c2nc3cc(Cl)c(Cl)cc3n2CC(=O)N=Nc2c(O)[nH]c3ccccc23)cc1`: the growth is 92.5%.
Take `Cc1cc(F)cc(NS(=O)(=O)c2ccc(-c3cnc(C4CC4)o3)cc2)c1`: the growth was 1.67% (active).
In the case of `CC(=O)c1cc(C(=O)N2c3ccccc3Sc3ccccc32)n2ccc3ccccc3c12`, the growth is 9.89% (active).

The values are drawn from PubChem BioAssay (NCI).
